Test results as given in PubChem BioAssay (Tox21).
Results filed as inconclusive are left out. The source made the active and inactive calls. Unless noted, calls come from the whole dose curve; as a rule, active = well fitted curve in the direction sought with a large enough effect in the repeat runs; inconclusive = weak or mixed curves; inactive = no such curve, though single readings can be large; an effect the other way counts as inactive or inconclusive.

What was measured:
[1] = biological target: Progesterone receptor (Homo sapiens) (UniProt P06401); test: qHTS assay to identify small molecule agonists of the progesterone receptor (PR) signaling pathway (AID 1346784; calls by dose curve; note: nearly all actives have a fitted effect of over 30% in size)
Sequence of Progesterone receptor (Homo sapiens) (P06401 whole entry, looked up): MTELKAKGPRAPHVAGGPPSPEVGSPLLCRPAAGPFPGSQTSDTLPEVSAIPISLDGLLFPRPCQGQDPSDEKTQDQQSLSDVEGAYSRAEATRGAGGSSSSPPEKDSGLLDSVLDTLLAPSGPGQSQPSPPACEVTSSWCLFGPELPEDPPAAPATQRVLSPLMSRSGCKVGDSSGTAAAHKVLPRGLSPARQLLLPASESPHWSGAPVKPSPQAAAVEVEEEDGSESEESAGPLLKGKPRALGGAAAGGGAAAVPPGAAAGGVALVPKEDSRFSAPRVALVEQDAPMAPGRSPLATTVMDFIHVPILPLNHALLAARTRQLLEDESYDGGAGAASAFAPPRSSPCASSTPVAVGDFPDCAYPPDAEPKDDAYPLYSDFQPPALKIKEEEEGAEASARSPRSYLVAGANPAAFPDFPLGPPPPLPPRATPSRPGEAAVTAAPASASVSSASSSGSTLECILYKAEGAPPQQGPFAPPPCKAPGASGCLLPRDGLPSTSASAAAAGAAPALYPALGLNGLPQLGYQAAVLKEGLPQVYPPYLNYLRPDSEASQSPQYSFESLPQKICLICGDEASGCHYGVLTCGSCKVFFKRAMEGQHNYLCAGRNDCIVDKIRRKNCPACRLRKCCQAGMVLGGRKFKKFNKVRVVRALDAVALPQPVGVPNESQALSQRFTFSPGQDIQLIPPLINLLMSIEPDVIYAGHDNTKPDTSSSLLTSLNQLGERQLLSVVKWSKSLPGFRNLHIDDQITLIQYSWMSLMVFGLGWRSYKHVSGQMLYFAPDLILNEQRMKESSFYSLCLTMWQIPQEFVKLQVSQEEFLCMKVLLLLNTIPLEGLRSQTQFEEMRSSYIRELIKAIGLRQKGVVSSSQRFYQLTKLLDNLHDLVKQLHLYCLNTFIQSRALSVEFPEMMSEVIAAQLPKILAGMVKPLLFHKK
In short: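 PR-UAS-bla HEK 293T cells (beta-lactamase reporter under UAS) in 2% charcoal-stripped FBS, dosed with 23 nL compound after 6 hr, incubated 16hr at 37C. LiveBLAzer B/G FRET substrate added, fluorescence read after 2 hours.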

[2] = biological target: Progesterone receptor (Homo sapiens) (UniProt P06401); test: qHTS assay to identify small molecule antagonists of the progesterone receptor (PR) signaling pathway (AID 1346795; active = well fitted inhibition curve with a large enough effect in the signal ratio in the repeat runs, not every such curve was filed as active; the % refers to the signal ratio)
In short: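 PR-UAS-bla HEK293T cells with beta-lactamase reporter under UAS control, in 2% charcoal-stripped FBS, treated with compounds plus 1 nM promegestone (R5020, final) for 16 hr at 37C. Read-out: FRET beta-lactamase substrate fluorescence after 2 hr at room temperature.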

[3] = qHTS assay to identify small molecule antagonists of the progesterone receptor (PR) signaling pathway - cell viability counter screen (AID 1346798); note: series mostly up to about 92 µM; nearly all actives have a fitted effect of over 50% in size
In short: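 PR-UAS-bla HEK293T cells, 3,000/well in 2% charcoal-stripped FBS medium, dosed with compounds plus R5020 agonist and incubated 16 h at 37C. Viability then measured in the same wells by CellTiter-Glo luminescence after 30 min at RT.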

[4] = qHTS assay to identify small molecule agonists of the progesterone receptor (PR) signaling pathway - cell viability counter screen (AID 1346799; calls by dose curve; note: nearly all actives have a fitted effect of over 45% in size; note: potency is the fitted concentration of half-maximal effect)
In short: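 Counter screen in the PR-UAS-bla HEK293T wells (2% charcoal-stripped FBS, 16 h compound exposure at 37 C) after the bla read. CellTiter-Glo added, 30 min at room temperature, luminescence read as cell viability.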

[5] = qHTS assay to identify small molecule antagonists of the TGF-beta/Smad signaling pathway - cell viability counter screen (AID 1346824); note: nearly all actives have a fitted effect of over 50% in size
In short: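 SBE-bla HEK 293T cells, incubated overnight, then compound plus 0.25 ng/mL TGF-beta1 (stock added) for 5 hr at 37 C. Viability was read in the same wells by CellTiter-Glo luminescence after 30 min at room temperature.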

[6] = qHTS assay to identify small molecule agonists of the TGF-beta/Smad signaling pathway - cell viability counter screen (AID 1346829); note: top concentration of the series differs between compounds; nearly all actives have a fitted effect of over 45% in size
In short: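 In parallel with the Smad reporter read, viability of HEK 293T cells stably carrying SBE-bla is quantified by ATP luminescence following 5 hr compound treatment.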

[7] = qHTS assay to identify small molecule agonists of the TGF-beta/Smad signaling pathway (AID 1346859; active = well fitted activation curve with a large enough effect in the signal ratio in the repeat runs, not every such curve was filed as active; the % refers to the signal ratio; note: series mostly up to about 77 µM)
In short: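 SBE-bla HEK293T cells plated overnight, then compound exposure for 5 h at 37 C. Beta-lactamase reporter read with LiveBLAzer B/G FRET substrate after 2 h at room temperature, fluorescence at 405 nm excitation, 460/530 nm emission.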

[8] = biological target: Thyrotropin-releasing hormone receptor (Homo sapiens) (UniProt P34981); test: qHTS assay to identify small molecule antagonists of the thyrotropin-releasing hormone receptor (TRHR) signaling pathway (AID 1346877; active = well fitted inhibition curve with a large enough effect in the repeat runs, not every such curve was filed as active; note: series mostly up to about 51 µM)
Sequence of Thyrotropin-releasing hormone receptor (Homo sapiens) (P34981 whole entry, looked up): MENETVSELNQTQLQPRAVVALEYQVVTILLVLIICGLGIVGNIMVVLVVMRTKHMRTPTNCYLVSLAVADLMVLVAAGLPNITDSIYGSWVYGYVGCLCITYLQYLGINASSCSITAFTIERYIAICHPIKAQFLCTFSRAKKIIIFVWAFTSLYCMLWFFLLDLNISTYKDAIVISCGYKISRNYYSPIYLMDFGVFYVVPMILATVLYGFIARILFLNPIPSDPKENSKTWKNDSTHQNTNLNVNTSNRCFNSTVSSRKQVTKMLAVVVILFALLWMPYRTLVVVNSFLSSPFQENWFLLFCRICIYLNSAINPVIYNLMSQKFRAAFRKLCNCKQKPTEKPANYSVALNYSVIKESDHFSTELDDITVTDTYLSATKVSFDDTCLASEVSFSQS
In short: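 TRHR-expressing HEK293 cells were seeded, cultured 18 h at 37 °C, then loaded with calcium dye for 2 h. Compounds were pre-incubated 5 min at room temperature before 1 nM TRH (final) was added, and kinetic fluorescence was recorded for 3 min.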

[9] = biological target: Thyrotropin-releasing hormone receptor (Homo sapiens) (UniProt P34981); test: qHTS assay to identify small molecule agonists of the thyrotropin-releasing hormone receptor (TRHR) signaling pathway (AID 1346891; calls by dose curve; note: series mostly up to about 58 µM)
In short: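 HEK293 cells expressing TRHR plated 18 h at 37 C/5% CO2, calcium dye-loaded 2 h at 37 C, then compound added (agonist mode); kinetic calcium fluorescence read 3 min at 1 s intervals; 15 concentrations in triplicate.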

[10] = Human pregnane X receptor (PXR) small molecule agonists, qHTS cell viability counter screen (AID 1346977); note: nearly all actives have a fitted effect of over 50% in size
In short: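 PXR-Luc HepG2 cells (2,000/well, 5% charcoal-stripped FBS) preincubated 5 hr, then exposed to compounds 24 hr at 37 C. Viability read in the same wells by CellTiter-Fluor fluorescence, reagent added at 23 hr, 1 hr incubation.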

[11] = Caspase-3/7 induction in HepG2 cells by small molecules, qHTS assay (AID 1346978); note: nearly all actives have a fitted effect of over 15% in size
In short: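 Wild-type HepG2 cells, 2,000/well, settled 5 hr at 37 C and 5% CO2, then compound-treated for 17 hr; caspase-3/7 activity read by luminescent Caspase-Glo 3/7 after 30 min at room temperature.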

[12] = Caspase-3/7 induction in CHO-K1 cells by small molecules, qHTS cell viability counter screen (AID 1346979); note: nearly all actives have a fitted effect of over 35% in size
In short: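 Wild-type CHO-K1 cells (1,500/well) treated with compound after 5 h plating; after 16 h at 37C, viability read as CellTiter-Fluor fluorescence following 1 h reagent incubation, in the same wells as the caspase read.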

[13] = Caspase-3/7 induction in CHO-K1 cells by small molecules, qHTS assay (AID 1346980); note: nearly all actives have a fitted effect of over 15% in size
In short: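 Wild-type CHO-K1 cells exposed to compounds for 17hr at 37 C, 5% CO2. Caspase-3/7 activity then measured by Caspase-Glo 3/7 luminescence after 30min at room temperature.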

[14] = Caspase-3/7 induction in HepG2 cells by small molecules, qHTS cell viability counter screen (AID 1346981); note: series mostly up to about 92 µM; nearly all actives have a fitted effect of over 30% in size
In short: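 Wild-type HepG2 cells (2,000/well) were allowed to settle for 5 hr at 37 C, 5% CO2, then dosed with compounds in DMSO by pin transfer. After 16 hr at 37 C, CellTiter-Fluor was added and fluorescence read 1 hr later.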

[15] = biological target: Cytochrome P450 2D6 (Homo sapiens) (UniProt P10635); test: Cytochrome P450 Family 2 Subfamily D Member 6 (CYP2D6) small molecule antagonists: luciferase reporter qHTS assay (AID 1671196); note: nearly all actives have a fitted effect of over 50% in size; note: potency is the fitted concentration of half-maximal effect; for activity change, negative = inhibition: series mostly up to about 120 µM
Sequence of Cytochrome P450 2D6 (Homo sapiens) (P10635 whole entry, looked up): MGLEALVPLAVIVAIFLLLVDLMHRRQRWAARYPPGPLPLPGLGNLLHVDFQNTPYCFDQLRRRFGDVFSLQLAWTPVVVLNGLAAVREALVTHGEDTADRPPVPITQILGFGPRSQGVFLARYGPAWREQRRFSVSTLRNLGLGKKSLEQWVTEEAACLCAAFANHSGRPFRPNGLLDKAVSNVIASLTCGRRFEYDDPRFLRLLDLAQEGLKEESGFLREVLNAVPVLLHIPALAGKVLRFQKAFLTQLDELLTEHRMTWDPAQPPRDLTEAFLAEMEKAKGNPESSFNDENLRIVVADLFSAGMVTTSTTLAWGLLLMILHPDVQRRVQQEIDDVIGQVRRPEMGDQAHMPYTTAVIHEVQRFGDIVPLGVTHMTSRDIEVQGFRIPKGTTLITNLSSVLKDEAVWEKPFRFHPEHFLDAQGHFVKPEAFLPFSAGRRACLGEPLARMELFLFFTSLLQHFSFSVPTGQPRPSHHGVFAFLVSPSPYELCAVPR
In short: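 CYP2D6 enzyme–substrate mix was held with compound for 10 min at room temperature, then NADPH regeneration solution was added and the reaction ran 1 h at room temperature. Luciferin product was detected by luminescence after 20 min with detection reagent.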

[16] = biological target: Cytochrome P450 2C9 (Homo sapiens) (UniProt P11712); test: Cytochrome P450 Family 2 Subfamily C Member 9 (CYP2C9) small molecule antagonists: luciferase reporter qHTS assay (AID 1671198); note: nearly all actives have a fitted effect of over 50% in size; note: potency is the fitted concentration of half-maximal effect; for activity change, negative = inhibition: series mostly up to about 120 µM
Sequence of Cytochrome P450 2C9 (Homo sapiens) (P11712 whole entry, looked up): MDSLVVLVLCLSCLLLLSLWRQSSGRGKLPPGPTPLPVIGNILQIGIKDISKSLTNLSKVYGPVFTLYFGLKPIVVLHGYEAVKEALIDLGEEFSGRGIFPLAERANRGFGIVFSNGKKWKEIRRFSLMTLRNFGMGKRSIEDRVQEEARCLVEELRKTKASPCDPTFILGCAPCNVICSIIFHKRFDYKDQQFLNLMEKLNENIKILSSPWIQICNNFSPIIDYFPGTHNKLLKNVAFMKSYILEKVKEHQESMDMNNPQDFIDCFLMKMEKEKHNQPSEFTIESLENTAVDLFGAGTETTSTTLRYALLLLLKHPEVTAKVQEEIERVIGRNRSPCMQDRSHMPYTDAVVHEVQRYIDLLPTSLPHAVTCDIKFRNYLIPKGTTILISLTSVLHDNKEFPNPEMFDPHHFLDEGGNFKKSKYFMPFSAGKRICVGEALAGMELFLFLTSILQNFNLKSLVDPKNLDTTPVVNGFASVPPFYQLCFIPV
In short: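 P450-Glo proluciferin substrate with CYP2C9 enzyme; 10 min RT preincubation, then NADPH regeneration 1 h at 37C; luciferin detection reagent 20 min RT, luminescence in relative luminescence units.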

[17] = biological target: Nuclear receptor subfamily 1 group I member 2 (Homo sapiens) (UniProt O75469); test: Human pregnane X receptor (PXR) small molecule agonists, qHTS assay (AID 1346982); note: nearly all actives have a fitted effect of over 35% in size
Sequence of Nuclear receptor subfamily 1 group I member 2 (Homo sapiens) (O75469 whole entry, looked up): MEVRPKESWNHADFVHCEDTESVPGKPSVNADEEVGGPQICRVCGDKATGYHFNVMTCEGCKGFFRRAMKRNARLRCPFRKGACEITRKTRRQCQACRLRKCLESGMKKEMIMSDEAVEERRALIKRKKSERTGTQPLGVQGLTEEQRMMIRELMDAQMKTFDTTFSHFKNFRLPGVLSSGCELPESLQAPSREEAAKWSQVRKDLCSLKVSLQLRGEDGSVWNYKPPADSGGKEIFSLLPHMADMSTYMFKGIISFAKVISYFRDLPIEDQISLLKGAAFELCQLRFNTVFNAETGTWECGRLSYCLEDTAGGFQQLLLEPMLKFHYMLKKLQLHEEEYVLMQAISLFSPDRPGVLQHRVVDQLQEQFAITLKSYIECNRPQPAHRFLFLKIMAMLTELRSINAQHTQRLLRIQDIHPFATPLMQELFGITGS
In short: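 PXR-Luc HepG2 cells (CYP3A4 promoter-driven luciferase) were seeded in medium with 5% charcoal-stripped FBS, left 5 hr at 37 C, then exposed to compounds in DMSO for 24 hr. Luminescence was read after ONE-Glo addition.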

[18] = biological target: Cytochrome P450 2C19 (Homo sapiens) (UniProt P33261); test: Cytochrome P450 Family 2 Subfamily C Member 19 (CYP2C19) small molecule antagonists: luciferase reporter qHTS assay (AID 1671197); note: nearly all actives have a fitted effect of over 65% in size; note: potency is the fitted concentration of half-maximal effect; for activity change, negative = inhibition: series mostly up to about 120 µM
Sequence of Cytochrome P450 2C19 (Homo sapiens) (P33261 whole entry, looked up): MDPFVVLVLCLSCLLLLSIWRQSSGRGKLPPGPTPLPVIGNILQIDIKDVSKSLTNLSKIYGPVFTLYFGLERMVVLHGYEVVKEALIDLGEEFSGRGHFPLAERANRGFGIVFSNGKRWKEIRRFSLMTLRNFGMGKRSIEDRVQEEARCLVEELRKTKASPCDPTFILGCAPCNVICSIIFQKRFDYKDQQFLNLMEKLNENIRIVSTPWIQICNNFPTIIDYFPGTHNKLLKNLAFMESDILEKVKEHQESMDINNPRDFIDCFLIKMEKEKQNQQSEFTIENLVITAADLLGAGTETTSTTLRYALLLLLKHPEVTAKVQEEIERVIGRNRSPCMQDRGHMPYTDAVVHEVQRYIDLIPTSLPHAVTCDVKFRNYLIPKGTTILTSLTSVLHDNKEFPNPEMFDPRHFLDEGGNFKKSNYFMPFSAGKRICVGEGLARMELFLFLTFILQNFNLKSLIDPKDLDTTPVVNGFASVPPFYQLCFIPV
In short: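 Compounds were tested on CYP2C19 activity via proluciferin conversion to luciferin. The 37C, 1 h reaction followed NADPH addition; detection reagent stopped it.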
% is set by controls: 0 for no effect and ±100 for the full control effect.

CCc1cccc(C)c1
inactive: outcome [1] | Potency [2] | Potency [3] | Potency [4] | Potency [5] | Potency [6] | Potency [7] | Potency [8] | Potency [9] | Potency [10] | Potency [11] | Potency [12] | Potency [13] | Potency [14] | Potency [15] | Potency [16]

CCOC(/C=C(\C)CCC=C(C)C)OCC
inactive: outcome [1] | Potency [2] | Potency [3] | Potency [4] | Potency [5] | Potency [6] | Potency [7] | Potency [8] | Potency [9] | Potency [10] | Potency [11] | Potency [12] | Potency [14] | Potency [17] | Potency [15] | Potency [16]

O=C(O)CCCCCCC(=O)O
active: Potency [15] 35.9 µM
inactive: outcome [1] | Potency [2] | Potency [3] | Potency [4] | Potency [5] | Potency [6] | Potency [7] | Potency [8] | Potency [9] | Potency [10] | Potency [11] | Potency [12] | Potency [13] | Potency [14] | Potency [17] | Potency [16]

CCc1cccc(CC)c1NC(=O)C(=O)O
inactive: outcome [1] | Potency [2] | Potency [3] | Potency [4] | Potency [5] | Potency [6] | Potency [7] | Potency [8] | Potency [9] | Potency [10] | Potency [11] | Potency [12] | Potency [13] | Potency [17] | Potency [15] | Potency [18] | Potency [16]

O=S(=O)(O)CCCN1CCOCC1
inactive: outcome [1] | Potency [2] | Potency [3] | Potency [4] | Potency [5] | Potency [6] | Potency [7] | Potency [8] | Potency [9] | Potency [10] | Potency [11] | Potency [12] | Potency [13] | Potency [14] | Potency [17] | Potency [15] | Potency [18] | Potency [16]

Brc1ccccn1
inactive: outcome [1] | Potency [2] | Potency [3] | Potency [4] | Potency [5] | Potency [6] | Potency [7] | Potency [8] | Potency [9] | Potency [10] | Potency [11] | Potency [12] | Potency [13] | Potency [14] | Potency [17] | Potency [15] | Potency [16]

CCCCCCCC(OC)OC
inactive: outcome [1] | Potency [2] | Potency [3] | Potency [4] | Potency [5] | Potency [6] | Potency [7] | Potency [8] | Potency [9] | Potency [10] | Potency [11] | Potency [12] | Potency [13] | Potency [14] | Potency [17] | Potency [15] | Potency [18] | Potency [16]

CC1=CP(=O)(c2ccccc2)CC1 (stereo not given)
inactive: outcome [1] | Potency [2] | Potency [3] | Potency [4] | Potency [5] | Potency [6] | Potency [7] | Potency [8] | Potency [9] | Potency [10] | Potency [11] | Potency [12] | Potency [13] | Potency [14] | Potency [17] | Potency [15] | Potency [16]

CCCC(CC)CCCCCCCN (stereo not given)
active: Potency [4] 28 µM | Potency [15] 0.817 µM | Potency [18] 0.365 µM | Potency [16] 25.8 µM
inactive: outcome [1] | Potency [2] | Potency [3] | Potency [5] | Potency [6] | Potency [7] | Potency [8] | Potency [9] | Potency [10] | Potency [11] | Potency [12] | Potency [13] | Potency [14]

CC(=O)c1ccccc1N
inactive: outcome [1] | Potency [2] | Potency [3] | Potency [4] | Potency [5] | Potency [6] | Potency [7] | Potency [8] | Potency [9] | Potency [10] | Potency [11] | Potency [12] | Potency [13] | Potency [14] | Potency [17] | Potency [18] | Potency [16]

CCN1CCN(c2cc(-c3ccc(F)cc3)c3c(n2)CCCCCC3)CC1
active: Potency [15] 6.74 µM
inactive: activation [1] -3.65% [at 19 µM] | activity change, negative = inhibition [2] -13.2% [at 18.9 µM] | activity change, negative = cytotoxicity [3] 1.1% [at 18.9 µM] | activity change, negative = cytotoxicity [4] 2.26% [at 19 µM] | viability change, negative = cytotoxic [5] 0.113% [at 15.8 µM] | activity change, negative = cytotoxicity [6] -0.583% [at 15.8 µM] | activation [7] -2.06% [at 15.8 µM] | activity, negative = inhibition [8] 1.24% [at 10.5 µM] | activation [9] 0.262% [at 11.8 µM] | activity change, negative = cytotoxicity [10] 0.184% [at 19 µM] | caspase activation [11] 0.316% [at 19 µM] | activity change, negative = cytotoxicity [12] 0.368% [at 19 µM] | activity change, negative = cytotoxicity [14] -1.31% [at 19 µM] | activation [17] -23.7% [at 19 µM] | activity change, negative = inhibition [18] -2.56% [at 23.6 µM] | activity change, negative = inhibition [16] -5.46% [at 23.6 µM]

c1cc2c3c(c1)ccc1cccc(c13)C2
inactive: outcome [1] | Potency [2] | Potency [3] | Potency [4] | Potency [5] | Potency [6] | Potency [7] | Potency [8] | Potency [9] | Potency [10] | Potency [11] | Potency [12] | Potency [14]
active: Potency [18] 40.8 µM

O=C(O)c1cccc(Cl)n1
inactive: outcome [1] | Potency [2] | Potency [3] | Potency [4] | Potency [5] | Potency [6] | Potency [7] | Potency [8] | Potency [9] | Potency [10] | Potency [11] | Potency [12] | Potency [14] | Potency [17] | Potency [18] | Potency [16]

CCCCCCCC/C=C/CCCOC(C)=O
active: Potency [18] 31.7 µM
inactive: outcome [1] | Potency [2] | Potency [3] | Potency [4] | Potency [5] | Potency [6] | Potency [7] | Potency [8] | Potency [9] | Potency [10] | Potency [11] | Potency [12] | Potency [13] | Potency [14] | Potency [17] | Potency [15]

CC(C)=CCCC(C)CCOC(=O)C(C)C (stereo not given)
active: Potency [18] 79.6 µM
inactive: outcome [1] | Potency [2] | Potency [3] | Potency [4] | Potency [5] | Potency [6] | Potency [7] | Potency [8] | Potency [9] | Potency [10] | Potency [11] | Potency [12] | Potency [14] | Potency [17] | Potency [15]
